Among all 5,500 compounds or so, about 2,000 (36%) were called active. Another 18% or so got no clear call; they are omitted. Rule as the data show it: active = normalized growth mostly below about 0.91 (no sharp cut-off); inconclusive = no clear call, values can overlap the other calls; inactive = mostly above about 0.92. The list shows a part of the results.
Assay: chemical genetic growth profiling, strain panel (AID 1159580);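 also: tested at 20 µM; growth read once vehicle control cultures reached saturation at 30 °C; 1 = growth at the plate median or of vehicle wells; lower values mean less growth of the strain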
Conditions: S. cerevisiae deletion strains, growth OD

Measured: normalized growth

CCNc1nc(Cl)nc(NCC)n1
inactive: locus YAL013W, strain DEP1, active compounds read low 1 | locus YAL021C, strain ccr4, active compounds read low 0.983 | locus YAL026C, strain drs2, active compounds read low 1 | locus YAL030W, strain snc1, active compounds read low 0.992 | locus YBL061C, strain skt5, active compounds read low 0.991 | locus YBR009C, strain hhf1, active compounds read low 0.995 | locus YBR021W, strain FUR4, active compounds read low 1.03 | locus YBR023C, strain chs3, active compounds read low 0.995 | locus YBR171W, strain sec66, active compounds read low 0.99 | locus YBR229C, strain ROT2, active compounds read low 0.993 | locus YBR231C, strain swc5, active compounds read low 0.993 | locus YBR279W, strain paf1, active compounds read low 1 | locus YCL011C, strain gbp2, active compounds read low 1 | locus YCL016C, strain dcc1, active compounds read low 1.01 | locus YCL029C, strain bik1, active compounds read low 0.999 | locus YCL061C, strain MRC1, active compounds read low 0.989 | locus YCL069W, strain vba3, active compounds read low 0.968 | locus YCR088W, strain abp1, active compounds read low 0.995 | locus YDL005C, strain med2, active compounds read low 0.988 | locus YDL035C, strain GPR1, active compounds read low 1 | locus YDL040C, strain nat1, active compounds read low 0.999 | locus YDL074C, strain BRE1, active compounds read low 0.975 | locus YDL101C, strain DUN1, active compounds read low 1.01 | locus YDL134C, strain PPH21, active compounds read low 1.01 | locus YDL185W, strain tfp1, active compounds read low 0.991 | locus YDL192W, strain arf1, active compounds read low 1 | locus YDR001C, strain nth1, active compounds read low 0.998 | locus YDR069C, strain doa4, active compounds read low 0.979 | locus YDR101C, strain arx1, active compounds read low 0.994 | locus YDR137W, strain rgp1, active compounds read low 1.01 | locus YDR150W, strain NUM1, active compounds read low 0.971 | locus YDR159W, strain sac3, active compounds read low 0.979 | locus YDR162C, strain NBP2, active compounds read low 0.97 | locus YDR195W, strain ref2 0.942 | locus YDR297W, strain sur2, active compounds read low 0.982 | locus YDR318W, strain mcm21, active compounds read low 1 | locus YDR334W, strain swr1, active compounds read low 0.996 | locus YDR335W, strain msn5, active compounds read low 0.989 | locus YDR388W, active compounds read low 1 | locus YDR392W, strain spt3, active compounds read low 1.01 | locus YDR502C, strain sam2, active compounds read low 1.01 | locus YEL003W, strain gim4, active compounds read low 1.01 | locus YEL037C, strain rad23, active compounds read low 1 | locus YEL061C, strain CIN8 (second series), active compounds read low 0.997 | locus YEL061C, strain CIN8, active compounds read low 0.997 | locus YER015W, strain faa2, active compounds read low 1 | locus YER016W, strain bim1, active compounds read low 1.01 | locus YER110C, active compounds read low 0.996 | locus YER111C, strain swi4, active compounds read low 0.996 | locus YER155C, strain BEM2 (second series), active compounds read low 0.973 | locus YER155C, strain BEM2, active compounds read low 1 | locus YER167W, strain BCK2, active compounds read low 1 | locus YFR010W, strain ubp6, active compounds read low 1 | locus YGL078C, strain dbp3, active compounds read low 1 | locus YGL086W, strain mad1, active compounds read low 1 | locus YGL167C, strain pmr1, active compounds read low 1 | locus YGL173C, strain kem1, active compounds read low 0.99 | locus YGL227W, strain vid30, active compounds read low 0.978 | locus YGL240W, strain doc1, active compounds read low 0.986 | locus YGL248W, strain PDE1, active compounds read low 1.03 | locus YGL253W, strain hxk2, active compounds read low 0.993 | locus YGR078C, strain PAC10, active compounds read low 0.989 | locus YGR135W, strain pre9, active compounds read low 1 | locus YGR229C, strain SMI1, active compounds read low 1 | locus YGR252W, strain gcn5, active compounds read low 1.02 | locus YHR013C, strain ard1, active compounds read low 0.998 | locus YHR027C, strain rpn1, active compounds read low 1 | locus YHR030C, strain SLT2, active compounds read low 0.98 | locus YHR079C, strain IRE1 (second series), active compounds read low 1.01 | locus YHR094C, strain hxt1, active compounds read low 1 | locus YHR129C, strain ARP1, active compounds read low 0.96 | locus YHR142W, strain chs7, active compounds read low 1.02 | locus YHR200W, strain rpn10, active compounds read low 1.01 | locus YIL066C, strain RNR3, active compounds read low 1.01 | locus YIL073C, strain SPO22, active compounds read low 1.09 | locus YIL125W, strain kgd1, active compounds read low 1 | locus YIR030C, strain dcg1, active compounds read low 1.01 | locus YJL092W, strain hpr5, active compounds read low 1 | locus YJL095W, strain BCK1 (second series), active compounds read low 0.994 | locus YJL095W, strain BCK1, active compounds read low 0.994 | locus YJL115W, strain asf1, active compounds read low 1 | locus YJL129C, strain trk1, active compounds read low 0.986 | locus YJL134W, strain LCB3, active compounds read low 0.993 | locus YJL154C, strain vps35, active compounds read low 0.992 | locus YJL164C, strain tpk1, active compounds read low 0.999 | locus YJL166W, strain qcr8, active compounds read low 0.987 | locus YJL168C, strain set2, active compounds read low 1.01 | locus YJL187C, strain SWE1 (second series), active compounds read low 1
